Experiment [1] is described as follows: liver-stage malaria parasite growth inhibition, primary screen, cell-based, HepG2, luciferase luminescence, HepG2 viability (AID 624349; in the data active = parasite load remaining mostly below about 12%, no sharp cut-off; inactive = mostly above about 10%;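 note: 100% = mean of DMSO negative control wells on the same plate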). To be noted: P. berghei liver stage in HepG2, luciferase luminescence, concentration not given here; parasite load remaining: stronger effect = lower value; viability: measured here: HepG2 viability without parasites.
Experiment [2] is described as follows: Cy5 fluorescence interference with SSB-bound oligo, artefact control for HCV NS3 helicase inhibitor project, biochemical, NIH Clinical Collection, E. coli SSB (AID 743268).
Experiment [3] concerns Hepatitis C virus NS3 helicase. Put plainly: HCV NS3 helicase inhibitors, primary screen, biochemical, fluorescence polarization, NIH Clinical Collection (AID 743270). The conditions noted are these: NS3 helicase binding to Cy5-dT15 DNA, stronger effect = higher value, concentration not given here. (In fluorescence polarisation assays a small probe gives low polarisation when free and higher when bound to something large.)

For experiment [4], the target named is Single-stranded DNA-binding protein (Escherichia coli (strain K12)) (UniProt P0AGE0). Put plainly: E. coli SSB displacement from DNA, counter-screen for HCV NS3 helicase inhibitor project, biochemical, fluorescence polarization, NIH Clinical Collection (AID 743271; in the data active = inhibition above about 28%). To be noted: stronger effect = higher value, concentration not given here. On the technique in general: Counterscreens check selectivity or assay interference.

Experiment [5] can be described thus: fluorescence interference in NS3h assay format, artefact control for HCV NS3 helicase inhibitor project, biochemical, NIH Clinical Collection (AID 743272).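 Note: HCV NS3 helicase with a Cy5 labelled single stranded DNA probe.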 To be noted: fluorescence interference counterscreen, stronger effect = lower value.
The nature of experiment [6]: stimulators of nuclear beta-catenin in C2C12, primary screen, imaging, WNT3A-conditioned medium, mouse C2C12, NPC library (AID 1117326; in the data active = nuclear beta-catenin stimulation mostly above about 4.2%, no sharp cut-off; inactive = mostly below about 10%). To be noted: stronger effect = higher value.
The nature of experiment [7]: stimulators of insulin release from INS-1E, primary screen, cell-based, 5 mM glucose, NPC library (AID 1117329;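 active = compound raises insulin release from rat beta cells at 5 mM glucose, no numeric limit stated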). The conditions noted are these: rat INS-1E insulin secretion, at 10 µM, stronger effect = higher value.
Experiment [8] in a line: growth inhibition of GSK3B-pretreated HCT116 cells – cell-based, CellTiter-Glo, 0.2 to 20 µM (AID 1117336;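 active = compounds lowering colon cancer cell viability after pretreatment blocking the GSK3B kinase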). To be noted: HCT116 viability after GSK3B inhibitor, at 20 µM, stronger effect = higher value. (In general: In ATP-based viability assays light output follows the ATP content of the culture.)
Experiment [9] is described as follows: inhibition of endothelial tube formation, primary screen, imaging, VEGF stimulated, CD31 staining, tube area, NPC library (AID 1117340;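 active = compound that reduces growth-factor-driven endothelial tube area in a mixed cell culture, no cutoff stated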). To be noted: VEGF-stimulated ADSC/ECFC co-culture, at 10 µM, stronger effect = higher value.
Experiment [10] is described as follows: glucagon-like peptide 1 release enhancers, primary assay, NCI-H716 cell line, NPC library (AID 1117341;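 active = compound raises GLP1 secretion from the human gut endocrine cells, with no numeric limit stated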). To be noted: NCI-H716 cells, at 10 µM, stronger effect = higher value.
The nature of experiment [11]: HCT116 colon cancer cell growth inhibition, primary screen, CellTiter-Glo luminescence, NPC library (AID 1117342;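 active = compounds that lower survival of HCT116 colon cancer cells in the luminescence readout, no numeric limit stated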). To be noted: at 20 µM (top of the series).
Experiment [12] is described as follows: CellTiter-Glo luminescent readout of SW480 viability loss, NPC library primary (AID 1117343;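 active = compounds that lower viability of the colon cancer cells in the luminescence readout, with no numeric limit stated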). To be noted: CellTiter-Glo luminescence; at 20 µM (top of the series).
A short description of experiment [13]: decreased DLD-1 cellular survival, CellTiter-Glo luminescent readout, NPC compound collection, primary HTS (AID 1117346;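 active = compounds that lower survival of DLD-1 colon cancer cells in the luminescence readout, no cutoff given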). The conditions noted are these: DLD-1 viability, CellTiter-Glo luminescence; at 20 µM (top of the series).
Experiment [14] relates to Hepatitis C virus NS3 helicase. The experiment is described as follows: HCV NS3 helicase inhibitors, primary screen, biochemical, fluorescence polarization, LOPAC1280 library (AID 687035; in the data active = inhibition above about 37%). To be noted: Purified HCV NS3 helicase, Cy5-dT15 ssDNA binding fluorescence polarization; stronger effect = higher value; concentration not given here.
Experiment [15] is described as follows: Cy5 fluorescence quenching or enhancement artefacts, artefact control for HCV NS3 helicase inhibitor project, biochemical, LOPAC1280 (AID 687037). The conditions noted are these: Cy5-DNA-NS3h complex fluorescence interference counterscreen.
Experiment [16] concerns Neuropilin-2 / VEGF-C interaction (human). The experiment is described as follows: inhibitors of NRP2–VEGF-C binding, biochemical, microplate binding format, z-score (AID 743281). The conditions noted are these: microplate NRP2/VEGF-C binding assay; stronger effect = lower value.

Values joined by “and” are separate entries in the source; they are usually repeats but may differ in a detail not shown here. Identical values can stand only once. Active and inactive are the calls of the source. Unless noted, the rule behind the calls is not given here.

Results on six compounds are retold here after PubChem BioAssay.

What is called viability is a read-out of living cells in per cent, often relative to untreated cells. The inhibition is the change of the read-out against control, counted positive when it falls.

On to `CC(C)(C)NC(=O)[C@H]1CC[C@H]2[C@@H]3CC[C@H]4NC(=O)C=C[C@]4(C)[C@H]3CC[C@]12C`, for which the parasite load remaining in [1] was 85.8% (inactive) and 62.9% (inactive) and 31.1% (inactive). Also, the viability in experiment [1] was 103% and 63% and 78%. Further, the fluorescence ratio in experiment [2] is 1.05 (inactive); in experiment [5] it was 1.02 (inactive). Moreover, the inhibition in experiment [3] is 0.4% (inactive); in experiment [4], -2.41% (inactive). In addition, the nuclear beta-catenin stimulation in experiment [6] (at 10 µM) was 5.2% (inactive); in experiment [6] (stimulation, at 2 µM), 2%. In addition, the insulin secretion stimulation in experiment [7] was 0.6% (inactive). Further, the viability decrease in [8] was 5.3% (inactive). The tube area decrease in experiment [9] was 8.2% (inactive). For the same compound, the GLP1 secretion stimulation in experiment [10] is 6.1% (inactive). For the same compound, in [11], the inhibition of viability is 5.67% (inactive). Besides, the viability decrease (inhibition) in experiment [12] was 7.4% (inactive); in experiment [13], -4% (inactive).

For the compound `Nc1nnc(-c2cccc(Cl)c2Cl)c(N)n1`, the parasite load remaining in experiment [1] is 90.9% (inactive) and 119% (inactive) and 49.7% (inactive). The viability in experiment [1] was 105% and 77.7% and 112%. The inhibition in [14] is -5% (inactive); in experiment [3] it was 0.4% (inactive); in [4], -1.64% (inactive). For the same compound, the fluorescence ratio (interference) in [15] was 1 (inactive). In addition, the fluorescence ratio was 1.03 (inactive) in [2] and 0.99 (inactive) in experiment [5]. Also, the z-score in experiment [16] is -0.624 (inactive). Also, the nuclear beta-catenin stimulation in [6] (at 10 µM) is 0.7% (inactive); in experiment [6] (stimulation, at 2 µM) it was 0.5%. Further, in [7], the insulin secretion stimulation is -0.4% (inactive). Further, in [8], the viability decrease was -5.8% (inactive). For the same compound, the tube area decrease in [9] is 9.4% (inactive). Moreover, the GLP1 secretion stimulation in experiment [10] was -4.7% (inactive). Besides, the inhibition of viability in [11] was 9.7% (inactive). Also, the viability decrease (inhibition) in experiment [12] was 29.2% (inactive); in experiment [13], -4.7% (inactive).

Take `CCOC(=O)O[C@]1(C(=O)OCCl)CC[C@H]2[C@@H]3CCC4=CC(=O)C=C[C@]4(C)[C@H]3[C@@H](O)C[C@@]21C`: in experiment [1], the parasite load remaining is 196% (inactive). The viability in [1] came to 72.9%. Also, the fluorescence ratio in experiment [2] is 1.04 (inactive); in [5], 1.05 (inactive). Also, the inhibition was -0.4% (inactive) in experiment [3] and 4.52% (inactive) in experiment [4]. The nuclear beta-catenin stimulation is -1.2% (inactive) in [6] (at 10 µM) and -0.3% in experiment [6] (stimulation, at 2 µM). The insulin secretion stimulation in [7] is 7% (inactive). Moreover, the viability decrease in experiment [8] was 12.3% (inactive). Moreover, in experiment [9], the tube area decrease was -0.4% (inactive). In [10], the GLP1 secretion stimulation was 0.9% (inactive). The inhibition of viability in experiment [11] was 3.1% (inactive). Further, the viability decrease (inhibition) in experiment [12] was 0.5% (inactive); in experiment [13], 21.9% (inactive).

As to `Cc1cccc(C)c1NC(=O)C(C)N` (configuration not stated), in experiment [1], the parasite load remaining is 112% (inactive) and 108% (inactive). In experiment [1], the viability is 79.8% and 73.3%. The inhibition is -5% (inactive) in experiment [14], -5.15% (inactive) in experiment [3] and -3.95% (inactive) in [4]. For the same compound, in experiment [15], the fluorescence ratio (interference) was 1 (inactive). Moreover, the fluorescence ratio in experiment [2] was 1.05 (inactive); in experiment [5], 1 (inactive). Besides, in experiment [16], the z-score was -0.227 (inactive). For the same compound, the nuclear beta-catenin stimulation in experiment [6] (at 10 µM) was 0.2% (inactive); in [6] (stimulation, at 2 µM) it was 1.2%. Also, the insulin secretion stimulation in [7] was 0.2% (inactive). Also, the viability decrease in [8] is -2.3% (inactive). The tube area decrease in experiment [9] was -7.9% (inactive). Further, the GLP1 secretion stimulation in [10] was -0.6% (inactive). In addition, in experiment [11], the inhibition of viability is -4.1% (inactive). Also, the figures for the viability decrease (inhibition) in experiment [12] and in experiment [13] were 0.1% (inactive) and -5.7% (inactive), respectively.

With `Nc1ccn([C@H]2CC[C@@H](CO)O2)c(=O)n1`, in experiment [1], the parasite load remaining was 89% (inactive) and 87.9% (inactive) and 17.9% (inactive). Further, in experiment [1], the viability was 73.7% and 72.5%. Also, the results for the inhibition in experiment [14], in [3] and in [4] were 0% (inactive), 2.77% (inactive) and -1.64% (inactive), respectively. For the same compound, the fluorescence ratio (interference) in experiment [15] is 1 (inactive). Also, the fluorescence ratio in [2] is 1.05 (inactive); in experiment [5], 1.02 (inactive). Also, in experiment [16], the z-score is 0.496 (inactive). Moreover, the nuclear beta-catenin stimulation in [6] (at 10 µM) is -1% (inactive); in experiment [6] (stimulation, at 2 µM), -1.5%. Moreover, the insulin secretion stimulation in experiment [7] was -0.3% (inactive). Besides, the viability decrease in experiment [8] is 6.9% (inactive). Also, the tube area decrease in experiment [9] was -2.2% (inactive). Also, the GLP1 secretion stimulation in [10] is 1.4% (inactive). In addition, the inhibition of viability in experiment [11] was -1.1% (inactive). Moreover, the viability decrease (inhibition) is -0.9% (inactive) in [12] and 8.55% (inactive) in [13].

On to `CC(C(=O)O)c1ccc(CC2CCCC2=O)cc1` (configuration not stated), for which, in experiment [1], the parasite load remaining was 108% (inactive). Also, the viability in experiment [1] is 79.1%. Moreover, the inhibition in experiment [14] was -4% (inactive); in [3], 5.94% (inactive); in experiment [4], 4.52% (inactive). The fluorescence ratio (interference) in experiment [15] is 1 (inactive). Further, the fluorescence ratio was 1.12 (inactive) in experiment [2] and 1.09 (inactive) in experiment [5]. Further, in [16], the z-score was -0.224 (inactive). In addition, the nuclear beta-catenin stimulation was -1.5% (inactive) in [6] (at 10 µM) and -0.2% in experiment [6] (stimulation, at 2 µM). For the same compound, the insulin secretion stimulation in [7] was -1.3% (inactive). Also, the viability decrease in experiment [8] is 9.37% (inactive). In [9], the tube area decrease was -7.8% (inactive). Also, the GLP1 secretion stimulation in experiment [10] was 0.4% (inactive). The inhibition of viability in [11] was 10.8% (inactive). The viability decrease (inhibition) in experiment [12] is 37.6% (inactive); in experiment [13], 5.13% (inactive).
